# From PubChem BioAssay (NCATS)
# Records with an inconclusive call do not appear. Active and inactive are the calls of the source. Unless noted, the call rests on the fitted dose curve; in most records, active means well fitted curve in the direction sought with a large enough effect; inconclusive means small, poorly fitted or top-dose-only effect, or another doubt; inactive means no such curve, though single readings can be large; an effect the other way counts as inactive or inconclusive.
# Key:
# [1] = High-throughput drug toxicity screening in the BPDCN cell line Gen2.2 (AID 1224824; call rule not given here;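 further: cells exposed to compounds for 48 h before reading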); conditions: Gen2.2 BPDCN cells; at 45.8 µM (top of the series)
# How it was run: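 Gen2.2 cells (500/well) in phenol red-free RPMI with 10% FBS were exposed to compounds for 48 h at 37 °C, 5% CO2. Viability was read by CellTiter-Glo luminescence and normalized to DMSO (100%) and 9.2 uM bortezomib (0%).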
# [2] = High-throughput drug toxicity screening in the BPDCN cell line Cal-1 (AID 1224825; call rule not given here); conditions: Cal-1 BPDCN cell viability, qHTS; at 45.8 µM (top of the series)
# How it was run: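 Percent activity derived from CellTiter-Glo luminescence, scaling DMSO to 100% and 9.2 uM final bortezomib to 0%. BPDCN Cal-1 cells (500/well, RPMI plus 10% FBS) incubated with compounds 48 hours at 37C before reading.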
# [3] = qHTS assay for measurement of the activity of small molecule inhibitors on Zika virus induced Caspase-3 activity in human iPSC derived neural progenitor cells (hNPCs) (AID 1224857); further: % of control where 0% means no effect; nearly all actives have a fitted effect of over 65% in size
# How it was run: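 Caspase-3/7 induction by a 6-hour ZIKV infection was quantified with a luminescent Caspase-Glo 3/7 reagent incubated 30 minutes at room temperature. Compounds were preincubated with hNPCs for 1 hour; inhibition was calculated against uninfected and infected control wells.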
# [4] = qHTS assay for measurement of the activity of small molecule inhibitors on Zika virus induced Caspase-3 activity in human astrocytoma cells (AID 1224859);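 further: plate controls were ZIKV-infected untreated cells for no effect and uninfected cells for full effect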
# How it was run: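 In SNB-19 cells plated at 250 cells/well and grown 16-20 h, compounds were applied 1 h before ZIKV (2 FFU/cell). Six hours later caspase-3/7 luminescence was recorded.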
# [5] = qHTS Screen of the MIPE 4.0 Collection Against Ewings Sarcoma (RDES) (AID 1259252); further: nearly all actives have a fitted effect of over 35% in size; further: potency means the concentration at half of the fitted maximal effect
# How it was run: (§1)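 CellTiter-Glo luminescence after 48 h compound exposure (titration) gave viability; percent activity used DMSO-treated cells as no inhibition and medium-only wells as full inhibition. Cells grown in RPMI/5% FBS, dosed 4 h post-seeding.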
# [6] = qHTS Screen of the MIPE 4.0 Collection Against Ewings Sarcoma (TC71) (AID 1259253); further: nearly all actives have a fitted effect of over 40% in size; further: potency means the concentration at half of the fitted maximal effect
# How it was run: as §1
# [7] = qHTS Screen of the MIPE 4.0 Collection Against Ewings Sarcoma (EW8) (AID 1259255); further: nearly all actives have a fitted effect of over 35% in size; further: potency means the concentration at half of the fitted maximal effect;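 on viability: 100% = DMSO-treated cells and 0% = medium-only wells without cells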
# How it was run: as §1
# [8] = qHTS Screen of the MIPE 4.0 Collection Against Ewings Sarcoma (TC32) (AID 1259256); further: nearly all actives have a fitted effect of over 45% in size; further: potency means the concentration at half of the fitted maximal effect
# How it was run: as §1
# [9] = Immunotoxin (SS1P) sensitization/mitigation study. Vehicle arm (DMEM) (AID 1159513; call rule not given here; further: potency means the concentration at half of the fitted maximal effect)
# [10] = qHTS assay to identify small molecule inhibitors of chordoma cells - UCH-2 (AID 1259356); further: on the % scale 0 is the no-effect control and ±100 the full control effect
SMILES,"cell viability, % of control (lower = more cytotoxic) [1]",viability (% of control) [2],Potency [3],Potency [4],Potency [5],Potency [6],Potency [7],Potency [8],Potency [9],Potency [10]
O=c1[nH]c2ccccc2n1C1CCN(Cc2ccc(-c3[nH]c4cc5ncnc5cc4nc3-c3ccccc3)cc2)CC1,4.84%,3.61%,inactive,inactive,23.5 µM (active),20.9 µM (active),18.7 µM (active),20.9 µM (active),,
O=C(O)CNC(=O)c1c(O)c2ccccc2n(Cc2ccccc2)c1=O,256%,132%,inactive,inactive,14.8 µM (active),13.2 µM (active),16.6 µM (active),,,
CC(=CCCC1=CCC(C2=CC(=O)OC2O)OC1O)CCC1=C(C)CCCC1(C)C (stereo not given),124%,103%,inactive,inactive,18.7 µM (active),,,20.9 µM (active),,
CC(=Cc1csc(C)n1)[C@@H]1C[C@H]2O[C@]2(C)CCC[C@H](C)[C@@H](O)[C@@H](C)C(=O)C(C)(C)[C@@H](O)CC(=O)O1,50.2%,17%,inactive,inactive,,inactive,inactive,inactive,,
C=C1C[C@H]2[C@H]3CCC(=O)[C@@]3(C)CC[C@@H]2[C@@]2(C)C=CC(=O)C=C12,12.4%,32.6%,inactive,inactive,,,,,,
Cc1c(N)nc([C@H](CC(N)=O)NC[C@@H](N)C(N)=O)nc1C(=O)N[C@H](C(=O)N[C@@H](C)[C@H](O)[C@@H](C)C(=O)N[C@@H](C(=O)NCCc1nc(-c2nc(C(=O)NCCC[S+](C)C)cs2)cs1)[C@@H](C)O)C(O[C@H]1O[C@H](CO)[C@H](O)[C@@H](O)[C@@H]1O[C@H]1O[C@H](CO)[C@@H](O)[C@H](OC(N)=O)[C@H]1O)c1cnc[nH]1 (stereo not given in full),132%,16%,inactive,inactive,1.05 µM (active),0.526 µM (active),0.264 µM (active),0.418 µM (active),,
CC[C@@H](C(N)=O)N1CCCC1=O,211%,113%,inactive,inactive,inactive,inactive,,,,
COc1ccc(C(=O)c2c(C)n(CCN3CCOCC3)c3cc(I)ccc23)cc1,4.27%,5.23%,inactive,inactive,,,,,,
C#C[C@]1(O)C=C[C@@H]2[C@@H]3CCC4=CC(=O)CC[C@@H]4[C@H]3CC[C@@]21CC,62.7%,74.7%,inactive,inactive,inactive,inactive,inactive,inactive,,
CC(=O)NCCC(=O)N[C@@H](CCC(N)=O)C(=O)N[C@@H](CO)C(=O)N[C@@H](CCC(N)=O)C(=O)N[C@@H](CCC(N)=O)C(=O)N[C@H](C(=O)N[C@@H](Cc1ccccc1)C(=O)N[C@]1(C)CCCCCCC=CCCC[C@@](C)(C(=O)N[C@@H](CCC(N)=O)C(=O)N[C@@H](CC(N)=O)C(N)=O)NC(=O)[C@H](CC(C)C)NC(=O)[C@H](CC(C)C)NC(=O)[C@@H](CCCNC(=N)N)NC(=O)[C@H](Cc2c[nH]c3ccccc23)NC(=O)[C@H](CC(C)C)NC(=O)[C@H](CC(N)=O)NC1=O)[C@H](C)O,,,,,,,,,inactive,
COc1ccc2c(c1)[C@]13CCCCC1C(C2)N(C)CC3 (stereo not given in full),61.8%,93.4%,inactive,inactive,inactive,inactive,inactive,inactive,,
CCc1c(C(=O)C(N)=O)c2c(OCC(=O)O)cccc2n1Cc1ccccc1,114%,115%,inactive,inactive,,20.9 µM (active),,,,
C=C[C@@H]1CN2CCC1C[C@@H]2[C@@H](O)c1ccnc2ccccc12 (stereo not given in full),220%,93.3%,inactive,inactive,16.6 µM (active),18.7 µM (active),,,,
O=C(NCC1CCOCC1)c1cnc(Nc2ccc(Cl)cc2Cl)nc1C(F)(F)F,7.01%,7.59%,inactive,,,,,,,
CCN1C[C@]2(OC(=O)c3ccccc3NC(C)=O)CC[C@H](OC)[C@@]34[C@H]5CC6[C@@H](OC)C[C@](O)(C(C[C@@H]23)[C@@H]14)[C@@]5(O)[C@@H]6OC,137%,108%,inactive,inactive,inactive,inactive,inactive,inactive,,
C[C@]12CC[C@@H]3[C@@H](CCC4=CC(=O)CC[C@@H]43)[C@@H]1CC[C@@H]2OC(=O)CCc1ccccc1,119%,104%,inactive,inactive,inactive,9.35 µM (active),,,,
COc1ccc2c(c1)CN(C)CC2c1ccc(Cl)c(Cl)c1 (stereo not given),41%,12.2%,inactive,inactive,,,,,,
C[C@@H]1CC[C@@]2(OC1)O[C@H]1C[C@H]3[C@@H]4CC=C5C[C@@H](O[C@@H]6O[C@H](CO)[C@@H](O[C@@H]7O[C@@H](C)[C@H](O)[C@@H](O)[C@@H]7O)[C@H](O)[C@@H]6O[C@@H]6O[C@@H](C)[C@H](O)[C@@H](O)[C@@H]6O)CC[C@]5(C)[C@@H]4CC[C@]3(C)[C@@H]1[C@H]2C,10.6%,12.9%,inactive,inactive,4.18 µM (active),3.72 µM (active),3.72 µM (active),3.72 µM (active),,
CCCN1CCO[C@@H]2c3cc(O)ccc3OC[C@@H]21,209%,16.6%,inactive,inactive,inactive,inactive,,,,
O=C(Nc1ccncc1)C(=O)c1cn(Cc2ccc(Cl)cc2)c2ccccc12,73.9%,16.2%,inactive,inactive,0.0935 µM (active),0.132 µM (active),0.0935 µM (active),inactive,,

SMILES,"cell viability, % of control (lower = more cytotoxic) [1]",viability (% of control) [2],Potency [3],Potency [4],Potency [5],Potency [6],Potency [7],Potency [8],Potency [9],Potency [10]
COC[C@H]1OC(=O)c2coc3c2[C@@]1(C)C1=C(C3=O)[C@@H]2CC[C@H](O)[C@@]2(C)C[C@@H]1OC(C)=O,5.55%,9.36%,inactive,inactive,5.9 µM (active),13.2 µM (active),6.62 µM (active),2.09 µM (active),,
O=[N+]([O-])c1ncc[nH]1,102%,122%,inactive,inactive,inactive,inactive,inactive,,,
O=C(N[C@@H](COc1ccc2[nH]c(=O)[nH]c2c1)c1ccccc1)c1cccn(Cc2ccc(F)c(F)c2)c1=O,46.5%,36.8%,inactive,inactive,23.5 µM (active),,,18.7 µM (active),,
COC(=O)[C@@H](N)CCCN=C(N)N[N+](=O)[O-],113%,132%,inactive,inactive,inactive,inactive,inactive,inactive,,
C[C@](O)(COc1ccc(C#N)cc1)C(=O)Nc1ccc(C#N)c(C(F)(F)F)c1,54.6%,99.4%,inactive,inactive,inactive,,inactive,inactive,,
O=c1[nH]c2ccc(Cl)cc2c(N[C@@H]2CN3CCC2CC3)c1-c1nc2ccccc2[nH]1,2.72%,2.3%,inactive,inactive,1.66 µM (active),0.0418 µM (active),0.0743 µM (active),0.0833 µM (active),,
CCNC(=O)CC1N=C(c2ccc(Cl)cc2)c2cc(OC)ccc2-n2c(C)nnc21 (stereo not given),15.2%,11.7%,inactive,inactive,13.2 µM (active),16.6 µM (active),20.9 µM (active),16.6 µM (active),,
CN(C)[C@@H]1C(=O)C(C(N)=O)=C(O)[C@@]2(O)C(=O)C3=C(O)c4c(O)cccc4[C@@](C)(O)[C@H]3[C@H](O)[C@@H]12,109%,100%,inactive,inactive,inactive,inactive,inactive,inactive,,inactive
O=c1cccc2n1CC1CNC[C@H]2C1,51.5%,13.3%,inactive,inactive,inactive,inactive,inactive,,,
Cc1c(C(=O)Nc2cccc(C(F)(F)F)c2)cc(-c2ccccc2)n1CCCN1CCOCC1,52.7%,37.9%,,inactive,13.2 µM (active),6.62 µM (active),16.6 µM (active),8.33 µM (active),23.5 µM (active),
Cc1ccccc1-n1c(Cn2ncc3c(N)ncnc32)nc2cccc(C)c2c1=O,28.1%,17.1%,inactive,inactive,10.5 µM (active),16.6 µM (active),26.4 µM (active),11.8 µM (active),,
C[C@H]1CCCC=CC2C[C@H](O)C[C@@H]2[C@H](O)C=CC(=O)O1 (stereo not given in full),4.51%,4%,inactive,inactive,inactive,inactive,inactive,inactive,,
C#CC1(O)CCC2C3CCC4=CC(=O)CCC4(C)C3CCC21C (stereo not given),168%,100%,inactive,inactive,inactive,inactive,inactive,inactive,,
CC[C@@]1(O)C(=O)OCc2c1cc1n(c2=O)Cc2cc3ccccc3nc2-1,4.89%,3.88%,inactive,inactive,,0.0093 µM (active),0.0118 µM (active),0.0037 µM (active),,
c1cc2c(cc1[C@H]1OC[C@H]3[C@H]1CO[C@H]3c1ccc3c(c1)OCO3)OCO2,197%,91%,inactive,inactive,,,inactive,inactive,,
COc1cc([C@@H]2c3cc4c(cc3[C@@H](O)C3COC(=O)C32)OCO4)cc(OC)c1O (stereo not given in full),6.47%,5.19%,inactive,inactive,,0.0418 µM (active),0.0264 µM (active),inactive,,
CO[C@H]1CCC(O[C@H]2C[C@H]([C@]3(C)CC[C@]4(C[C@H](O)[C@@H](C)[C@@H]([C@@H](C)C=C(C)C(=O)[C@H](C)C[C@H](C)C(=O)O)O4)O3)O[C@]3(O[C@@H]([C@H]4O[C@@](O)(CO)[C@H](C)C[C@H]4C)C[C@H]3C)[C@H]2C)O[C@H]1C (stereo not given in full),92%,72.5%,inactive,inactive,,0.332 µM (active),0.372 µM (active),0.418 µM (active),,
COc1ccc(N(C(=O)Oc2c(C)cccc2C)c2ccnc(Nc3ccc(N4CCN(C)CC4)cc3)n2)c(OC)c1,137%,13.7%,inactive,inactive,,2.35 µM (active),2.64 µM (active),2.64 µM (active),,
C[C@]12CCC(=O)C(O)=C1CC[C@@H]1[C@H]3CCC(=O)[C@@]3(C)CC[C@@H]12,78%,116%,inactive,inactive,,,,,,inactive
